# Sampled rows, rich in hits. Any-hit rate of the full collection: about 6.3%.
# TGFb SMAD3 inh – qHTS for Inhibitors of TGF-b. HepG2 CAGA-GFP TGF-b/SMAD3 reporter, GFP fluorescence, 18 h; TGF-beta stimulated, 500 pg/mL final. 410,000 tested, 1.2% active. AID 588855, 2011. Potency, µM (titrated, usually from 46.1 µM), inactives show top-dose activity, negative = inhibition, most hits filed as inhibitors; also: % is scaled to controls: 0 for no effect and ±100 for the full control effect; nearly all actives have a fitted effect of over 65% in size
#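 Cell-based qHTS in HEPG2 carrying a CAGA-GFP Smad reporter; compounds added before 500 pg/mL final TGF-beta, 18 h incubation at 37 degrees C, GFP fluorescence quantified per cell by imaging cytometry.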
# HepG2 viability – qHTS for Inhibitors of TGF-b: Cytotox Counterscreen | 410,000 tested, 0.76% active | HepG2 CAGA-GFP viability, ATP luminescence, 18 h | Potency, µM (titrated, usually from 46.1 µM), for the others: at the top dose activity change, negative = cytotoxicity, most hits filed as cytotoxic
#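 CellTiter-Glo luminescence gave cytotoxicity after 18 hours at 37 degrees C. The cells were HepG2 CAGA-GFP in 1% FBS DMEM, stimulated with 500 pg/mL TGF-beta after compound addition. %Activity was normalised to no-cell wells (complete cell-killing) and DMSO (no toxicity), and curves were fitted and classified.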
# S2 tox – Viability Counterscreen for Primary qHTS for Inhibitors of ATXN expression | 400,000 tested, 0.49% active | S2 cells (HEK-293 line with an ATXN2-luciferase reporter) viability, CellTiter-Fluor protease fluorescence, 24 h | Potency, µM (doses to about 56.7 µM), usual class: cytotoxic; also: nearly all actives have a fitted effect of over 40% in size
# Gal4-VP16 FLuc – VP16 counterscreen qHTS for inhibitors of ROR gamma transcriptional activity | Drosophila S2 Gal4-VP16 UAS-luciferase, luminescence, 20 h | Potency, µM (highest dose often 53.6 µM), inactives show top-dose activity, negative = inhibition, hits mostly inhibitors | 310,000 tested, 3.5% active | AID 2546, 2010;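 also: Gal4-VP16 expression switched on by copper sulfate through the metallothionein promoter; % is scaled to controls: 0 for no effect and ±100 for the full control effect; nearly all actives have a fitted effect of over 50% in size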
# ATXN2 expr inh – Primary qHTS for Inhibitors of ATXN expression; 360,000 tested, 0.72% active; Potency, µM (top dose mostly 57 µM), without a hit: at the top dose activity change, negative = inhibition, actives largely listed as inhibitors; HEK-293 ATXN2-luciferase reporter, luminescence, 24 h; also: % is scaled to controls: 0 for no effect and ±100 for the full control effect; nearly all actives have a fitted effect of over 55% in size
#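 qHTS (up to 57 uM final) was run with 24 h compound exposure of reporter cells at 37 °C. Each well was multiplexed: SteadyGlo luminescence measured ATXN2-luciferase expression after a fluorogenic Gly-Phe-AFC viability readout (25 uM final).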
# RORgamma inh – qHTS for inhibitors of ROR gamma transcriptional activity | Drosophila S2 Gal4-RORgamma UAS-luciferase reporter, 20 h | Potency, µM (top dose mostly 53.6 µM), for inactives: at the highest dose activity change, negative = inhibition, most hits filed as inhibitors | 310,000 tested, 5.4% active; also: % is scaled to controls: 0 for no effect and ±100 for the full control effect; nearly all actives have a fitted effect of over 60% in size
# Target sequence (P51450 whole entry, looked up, the tested form may be a part): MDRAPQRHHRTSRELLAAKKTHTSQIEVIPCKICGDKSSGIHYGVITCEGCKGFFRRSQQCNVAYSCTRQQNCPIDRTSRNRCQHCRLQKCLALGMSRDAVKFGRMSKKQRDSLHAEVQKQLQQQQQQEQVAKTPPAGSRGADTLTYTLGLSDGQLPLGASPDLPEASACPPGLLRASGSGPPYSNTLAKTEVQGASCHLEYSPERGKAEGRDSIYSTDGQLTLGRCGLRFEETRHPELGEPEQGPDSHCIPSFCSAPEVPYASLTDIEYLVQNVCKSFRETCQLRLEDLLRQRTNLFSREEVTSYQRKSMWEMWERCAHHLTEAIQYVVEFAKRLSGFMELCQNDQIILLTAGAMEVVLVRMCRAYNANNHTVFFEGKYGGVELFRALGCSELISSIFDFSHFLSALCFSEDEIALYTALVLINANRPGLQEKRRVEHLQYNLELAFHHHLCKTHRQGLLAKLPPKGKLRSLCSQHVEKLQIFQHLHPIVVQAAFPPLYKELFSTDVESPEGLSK
#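 Luciferase reporter read in Schneider cells carrying Gal4-RORγ (mouse) and UAS-Photinus luciferase; cells given compound 1 h before 700 uM copper sulfate induction, then incubated 20 h at ambient temperature.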
# * = called active by the depositor; i = inactive; ? = inconclusive; . = not tested or not shown; [ ] = remark or other dose. Calls follow the shape of the dose curve; as a rule, active = well fitted curve in the direction sought with a large enough effect; inconclusive = small, poorly fitted or top-dose-only effect, or another doubt; inactive = no such curve, though single readings can be large; an effect the other way counts as inactive or inconclusive. Potency is read from the fitted curve at half-maximal effect.
SMILES,TGFb SMAD3 inh,HepG2 viability,S2 tox,Gal4-VP16 FLuc,ATXN2 expr inh,RORgamma inh
Cc1ccnc(N/C=C/C(=O)c2ccc(Br)cc2)c1,0%,-27%,i,?,-11%,?
NC(=O)N/N=C/c1ccc([N+](=O)[O-])o1,?,-77%,?,?,?,-22%[10 µM]
Cc1cccc(N2C(=N)SCC2=O)c1C,-4%,1%,i,2%,6%,-8%
O=C(/C=C/c1ccc(O)c(O)c1)OCCc1ccccc1,-2%,-42%,?,10µM*,-8%,?
CN1C(=O)C(Cl)(Cl)C(=O)c2ccccc21,?,0%,i,?,-20%[11.3 µM],11µM*
CCCCCCNC(=O)O[C@H]1Cn2c(=O)n(CCCCCC)c(=O)n2[C@@H]2CN(S(=O)(=O)c3ccc(C)cc3)C[C@]12O,?,22µM*,.,.,?,.
COc1ccc(OCc2cc(=O)c3ccc4c(c3o2)C=CC(C)(C)O4)cc1OC,?,-23%,?,.,-4%,.
CCc1ccc(NC(=S)N2CCN(c3cccc(OC)c3)CC2)cc1,-22%,-38%,i,?,-21%,13µM*
CCNc1ccccc1,.,.,.,-5%,.,7%
CSc1nnc(CNC(=O)c2c(-c3ccccc3)noc2C)n1-c1ccc(F)cc1,.,.,i,.,.,.
CCOc1ccc(-c2cn3c(n2)sc2cc(C(=O)NCCCN4CCCCC4)ccc23)cc1,0%,2.5µM*,?,.,?,.
Cn1c(NN)nc2sc3c(c2c1=O)CC(C)(C)OC3,?,-86%,?,3.5µM*,?,1.4µM*
COc1ccc(C(=O)N/N=C/c2sc(N3CCOCC3)nc2-c2ccccc2)cc1OC,2%,-15%,i,7%,-6%,2.8µM*
CCNc1ncc2nc(-c3cc(F)cc(F)c3)c(=O)n(C[C@H]3CCCO3)c2n1,.,.,.,-3%,.,-7%
Nc1nc2ccccc2n1/N=C/c1ccc(Br)cc1,0%,-26%,i,-2%,86%,-2%
O=S(=O)(NCCc1csc2nc(-c3ccccc3)nn12)c1ccc(Oc2ccccc2)cc1,-25%,-15%,.,.,.,.
COc1cc(-c2cc(C)c3cccc(OC)c3n2)cc2c1OCCN(C(=O)CCn1ccc(C)n1)C2,.,.,i,.,.,.
Cc1ccc(-c2nc3ccccn3c2NC(=O)c2ccco2)cc1,16%,-2%,i,12%,5%,40µM*
Cc1ccc(-c2ccc(/C=C3\C(=O)ON=C3c3ccccc3)o2)c([N+](=O)[O-])c1,-4%,-17%,35µM*,16µM*,?,?
Cc1cc(SCC(=O)c2cccs2)n2nc(C)c(-c3ccccc3)c2n1,-16%,-13%,i,5.6µM*,22%,3.2µM*
O=C(CN1C(=O)c2ccccc2S1(=O)=O)c1ccccc1Cl,.,.,.,?,.,8.9µM*
O=C(N/N=C/c1ccc(O)cc1O)c1ccncc1,14%,21%,i,0%,22µM*,-23%
CCc1cccc2c1Sc1ccccc1CC2N1CCNCC1 (stereo not drawn),?,-134%,.,.,.,.
COCCN(Cc1nc(-c2ccc(-c3ccccc3)cc2)oc1C)C(C)C,?,-26%,?,?,.,11µM*
CCCOc1ccccc1C(=O)N1CCC(c2nc3ccccc3s2)CC1,?,-22%,?,.,?,.
SMILES,TGFb SMAD3 inh,HepG2 viability,S2 tox,Gal4-VP16 FLuc,ATXN2 expr inh,RORgamma inh
COc1ccc(CCN(Cc2ccccn2)C(=S)Nc2cccc(C)c2)cc1OC,-6%,5µM*,?,-1%,-9%,10µM*
Cc1ccccc1C1(CC(=O)N2CCC[C@H]2C(N)=O)CC(=O)N(C2CCCC2)C1=O (stereo partly drawn),.,.,i,.,.,.
COc1ccccc1OCC(O)Cn1c(=N)n(Cc2ccccc2)c2ccccc21 (stereo not drawn),-15%,-68%,?,-7%,?,2%
Cc1ccccc1OCc1n(CC(=O)OC2CC(C)CCC2C(C)C)c2ccccc2[n+]1C (stereo not drawn),7.9µM*,16µM*,25µM*,18µM*,?,?
CC(C)=CCc1c(O)cc(O)c2c(=O)c3c(CC=C(C)C)c(O)ccc3oc12,4µM*,16µM*,25µM*,.,?,.
CSCC[C@H](NC(=O)CN)C(=O)N[C@@H](CC(=O)O)C(=O)N[C@@H](CO)C(=O)N[C@@H](CC(C)C)C(=O)N[C@@H](C)C(=O)N[C@@H](Cc1ccccc1)C(=O)N[C@@H](CO)C(=O)NCC(=O)NCC(=O)N[C@@H](CC(C)C)C(N)=O,.,.,.,3%,.,18%
CC(C)(C)NCC(O)COc1ccc(NC(=O)NC2CCCCC2)cc1 (stereo not drawn),.,.,i,4%,45%,-6%
O=C(NCc1ccccc1F)C1CCCN(C(=O)NC2CCCCC2)C1 (stereo not drawn),-5%,-10%,i,-14%,1%,3%
COc1cc(N/N=C/c2ccccc2O)ncn1,-14%,-28%,i,7.1µM*,?,7.1µM*
NC(=S)N/N=C/c1cccnc1,.,.,i,3%,-4%,11%
NCC1CCN(c2nc3ccccc3c3c2CCCC3)CC1,?,13µM*,28µM*,.,?,.
Cc1ccc(OCC(O)CNC2CCCC2)c(C)c1 (stereo not drawn),-3%,-4%,?,4%,.,-12%
COc1c(Br)cc(/C=N/n2c(-c3ccccc3)n[nH]c2=S)c(O)c1Br,-12%,3%,.,?,.,13µM*
C=CCn1c(-c2cccc(OC)c2OC)n[nH]c1=S,-1%,0%,i,?,-15%,11µM*
COC(=O)C[C@H]1c2cc(C(F)(F)F)ccc2S(=O)(=O)N1C1CCCCC1,?,-4%,i,.,-5%,.
Nc1nonc1-n1nnc(C(=O)N/N=C/c2ccoc2)c1CSc1ccccc1,4%,-19%,i,?,.,16µM*
Cc1ccc(NC(=S)N2CCc3[nH]c4ccccc4c3C2)cc1,1%,-20%,i,-8%,4%,6.3µM*
CC(C)(C)c1n[nH]c(=S)n(/N=C/c2cccs2)c1=O,-12%,1%,i,16µM*,26%,10µM*
CCCCS(=O)(=O)/C=C\C=C/S(=O)(=O)CCCC,?,-79%,8.9µM*,0.89µM*,7.1µM*,0.71µM*
CC1CCCCN1CCCNC(=O)c1ccc2c(c1)sc1nc(-c3ccc(F)cc3)cn12 (stereo not drawn),?,13µM*,32µM*,.,14µM*,.
Cc1cc(C)c(NS(=O)(=O)c2ccccc2)c(C)c1NS(=O)(=O)c1ccccc1,4%,4%,i,.,3%,.
COc1cccc(NC(=O)CCC(=O)Nc2ccc3nc(N4CCOCC4)cc(C)c3c2)c1,-3%,-4%,i,2%,26%,8%

# Source: PubChem BioAssay
